Potency data for 40 compounds are collected here from PubChem BioAssay (NCATS).

Records with an inconclusive call do not appear. Entries that show only a call come without a potency. Calls of active or inactive are those of the source. The call rests on the fitted dose curve; in most records, active means well fitted cell-killing curve with a large enough effect; inconclusive means small, poorly fitted or top-dose-only effect; inactive means no such curve, though single readings can be large or run the other way.
Potency means the concentration at half of the fitted maximal effect.

The nature of the test: Quantitative High-Throughput drug screen in 47 multiple myeloma cell lines against the NCATS MIPE library collection: JIM3_ECACC cell viability assay (AID 1918963; further: nearly all actives have a fitted effect of over 35% in size). Particulars: JIM3 myeloma viability, CellTiter-Glo ATP, 48 h; series mostly up to 45.8 µM. An excerpt: PI: Beverly A. Mock Ph.D.
Laboratory of Cancer Biology and Genetics,
Center for Cancer Research, National Cancer Institute,
National Institute of Health, Bethesda, Maryland
Drug resistance and disease progression are common in multiple myeloma (MM) patients, underscoring the need for new therapeutic combinations. […] We hypothesized that effective combinations would reduce MYC expression and enhance p16 activity. […] These preclinical data identify potentially useful drug combinations for evaluation in drug-resistant MM and reveal potential mechanisms of combined drug sensitivity.
Described herein is the primary MIPE qHTS used to cherrypick compounds. Validated compounds were then further tested for potential synergistic activiy.
[1] Peat TJ, Gaikwad SM, Dubois W, Gyabaah-Kessie N, Zhang S, Gorjifard S, Phyo Z, Andres M, Hughitt VK, Simpson RM, Miller MA, Girvin AT, Taylor A, Williams D, D'Antonio N, Zhang Y, Rajagopalan A, Flietner E, Wilson K, Zhang X, Shinn P, Klumpp-Thomas C, McKnight C, Itkin Z, Chen L, Kazandijian D, Zhang J, Michalowski AM, Simmons JK, Keats J, Thomas CJ, Mock BA. Drug combinations identified by high-throughput screening promote cell cycle transition and upregulate Smad pathways in myeloma. Cancer Lett. 2023 Aug 1;568:216284. doi: 10.1016/j.canlet.2023.216284. Epub 2023 Jun 24. PMID: 37356470; PMCID: PMC10408729.
SEQUENCE No. (e.g., 1, 2, 3, etc.); […] (e.g., Cells, Incubation, Reagent, etc.); VALUE and DESCRIPTION.
1; Cells; 5 uL; white, solid bottom 1536-well Greiner assay plate.
2; Compounds; 23 nL; Kalypsis pin tool (Wako USA) equipped with a 1536-well pin head to transfer to the assay plates.
3; Incubation; 48 hours; 37C incubation.
4; Reagent;5uL; CellTiter Glo (Promega).
5; Detector; 425V; Luminescence; Viewlux PerkinElmer.
NOTES (numbers refer to Sequence numbers above)
1. The cell-based screening methods employed in this study were like those previously published. Briefly, the corresponding myeloma cell lines were screened in 1,536-well plates with 500 cells, 5-uL per well for inhibition of cell viability (assessed by measuring ATP levels with CellTiterGlo).
2. NCATS MIPE 4.0 library of approved and investigational drugs were added using the Kalypsis pin tool. Wells treated with DMSO only for 100% viability and media only wells for 0% viability were used as controls.
3. The assay plates were covered and incubated for 48 hours in a 37C, 5% CO2 incubator with controlled humidity.
4. After 48 hours, CellTilter-GloTM luminescent substrate mix (Promega) reagent was added to the assay plate and plates we incubated for 5 min at room temperature.
5. Signal was measured as median relative luminescence units on a ViewLux (PerkinElmer) multiplate reader.
[1] Heske CM, Davis MI, Baumgart JT, Wilson K, Gormally MV, Chen L, Zhang X, Ceribelli M, Duveau DY, Guha R, Ferrer M, Arnaldez FI, Ji J, Tran HL, Zhang Y, Mendoza A, Helman LJ, Thomas CJ. Matrix Screen Identifies Synergistic Combination of PARP Inhibitors and Nicotinamide Phosphoribosyltransferase (NAMPT) Inhibitors in Ewing Sarcoma. Clin Cancer Res. 2017 Dec 1;23(23):7301-7311. doi: 10.1158/1078-0432.CCR-17-1121. Epub 2017 Sep 12. PMID: 28899971; PMCID: PMC6636827.
(In general: Cellular ATP, detected with luciferase, serves as a proxy for viable cell number.)
Consider `S=P(N1CC1)(N1CC1)N1CC1`, for which the Potency entry was “inactive”.

For the compound `Cc1cccc(N(C)C(=S)Oc2ccc3ccccc3c2)c1`, the Potency entry was “inactive”.

As for `O=C(O)CSCC(=O)NC1CCSC1=O` (stereo not given), the Potency entry was “inactive”.

As to `NCCCC(O)(P(=O)(O)O)P(=O)(O)O`, the Potency entry was “inactive”.

With `CNCC[C@H](Oc1cccc2ccccc12)c1cccs1`, the Potency was 5.26 µM (active).

Regarding `CN1CCN(c2c(F)cc3c(=O)c(C(=O)O)cn(CCF)c3c2F)CC1`, the Potency result is “inactive”.

For `COC(c1ccccc1)(c1ccccc1)[C@H](Oc1nc(C)cc(C)n1)C(=O)O`, the Potency entry was “inactive”.

For `CC(C)OC(=O)OCOP(=O)(CO[C@H](C)Cn1cnc2c(N)ncnc21)OCOC(=O)OC(C)C`, the Potency was 16.6 µM (active).

For `COc1c(N2CCNC(C)C2)c(F)cc2c(=O)c(C(=O)O)cn(C3CC3)c12` (stereo not given), the Potency result is “inactive”.

Turning to `CCCN[C@H]1CCc2nc(N)sc2C1`, the Potency entry is “inactive”.

As to `NC(=O)c1cccnc1`, the Potency result is “inactive”.

`COc1cnc(NS(=O)(=O)c2ccc(N)cc2)nc1`: the Potency entry is “inactive”.

As to `Cc1nnc(NS(=O)(=O)c2ccc(N)cc2)s1`, the Potency result is “inactive”.

In the case of `Nc1nc(N)nc(-c2cc(Cl)ccc2Cl)n1`, the Potency entry is “inactive”.

As for `COC(=O)Nc1nc2ccc(S(=O)c3ccccc3)cc2[nH]1` (stereo not given), the Potency was 20.9 µM (active).

Regarding `CS(=O)(=O)c1ccc([C@@H](O)[C@@H](CO)NC(=O)C(Cl)Cl)cc1`, the Potency is 9.35 µM (active).

Turning to `Cc1nnc(C(=O)NC(C)(C)c2nc(C(=O)NCc3ccc(F)cc3)c(O)c(=O)n2C)o1`, the Potency entry was “inactive”.

Take `CC1=CC(=O)c2ccccc2C1=O`: the Potency was 23.5 µM (active).

Consider `CC1(C)[C@H](C(=O)O)N2C(=O)C[C@H]2S1(=O)=O`, for which the Potency entry was “inactive”.

On to `C[C@@H](NCCCc1cccc(C(F)(F)F)c1)c1cccc2ccccc12`, for which the Potency was 13.2 µM (active).

On to `CCCc1cc(C(N)=S)ccn1`, for which the Potency entry was “inactive”.

On to `COc1ccccc1OCC(O)COC(N)=O` (stereo not given), for which the Potency entry was “inactive”.

As for `C[C@@H](CN1CC(=O)NC(=O)C1)N1CC(=O)NC(=O)C1`, the Potency result was “inactive”.

`Nc1nc(N)c2nc(CNc3ccc(C(=O)NC(CCC(=O)O)C(=O)O)cc3)cnc2n1` (stereo not given): the Potency is 0.0418 µM (active).

`Cc1cccc(Nc2ccncc2S(=O)(=O)NC(=O)NC(C)C)c1`: the Potency entry is “inactive”.

For `NC(=O)c1cccc(N)c1`, the Potency entry is “inactive”.

Take `CN1CCN(c2c(F)cc3c(=O)c(C(=O)O)cn4c3c2OCN4C)CC1`: the Potency result is “inactive”.

In the case of `Nc1ccc(S(=O)(=O)Nc2ccccn2)cc1`, the Potency entry is “inactive”.

With `Cc1cc(NS(=O)(=O)c2ccc(N)cc2)no1`, the Potency result is “inactive”.

On to `CCCCc1oc2ccc(NS(C)(=O)=O)cc2c1C(=O)c1ccc(OCCCN(CCCC)CCCC)cc1`, for which the Potency is 18.7 µM (active).

Regarding `C[C@@H]1CN(c2c(F)c(N)c3c(=O)c(C(=O)O)cn(C4CC4)c3c2F)C[C@H](C)N1`, the Potency entry is “inactive”.

As for `N[C@@H](Cc1ccc(O)c(O)c1)C(=O)O`, the Potency result is “inactive”.

Consider `NS(=O)(=O)c1cc2c(cc1Cl)NC(C(Cl)Cl)NS2(=O)=O` (stereo not given), for which the Potency result was “inactive”.

Consider `CCCOc1ccc(C(=O)OCCN(CC)CC)cc1N`, for which the Potency result is “inactive”.

For the compound `CCC(=O)O[C@]1(C(=O)CCl)[C@@H](C)C[C@H]2[C@@H]3CCC4=CC(=O)C=C[C@]4(C)[C@@]3(F)[C@@H](O)C[C@@]21C`, the Potency entry was “inactive”.

With `CCn1cc(C(=O)O)c(=O)c2cc(F)c(N3CCN(C)CC3)cc21`, the Potency result is “inactive”.

Regarding `O=C(O)c1cn(C2CC2)c2cc(N3CCNCC3)c(F)cc2c1=O`, the Potency entry was “inactive”.

Take `CCOc1cc(N)c(Cl)cc1C(=O)NCC1CN(Cc2ccc(F)cc2)CCO1` (stereo not given): the Potency entry is “inactive”.

Take `CN(C)CCc1c[nH]c2ccc(CS(=O)(=O)N3CCCC3)cc12`: the Potency result is “inactive”.

On to `OC(Cn1cncn1)(Cn1cncn1)c1ccc(F)cc1F`, for which the Potency entry was “inactive”.
